Assay outcomes: PubChem BioAssay, National Center for Advancing Translational Sciences (NCATS)
Pf Dd2 inh = qHTS Primary assay for Inhibitors of Plasmodium falciparum Dd2 growth in vitro | P. falciparum Dd2 growth, SYBR Green, 72 h | Potency, µM (doses to about 28.9 µM), inactives show at the top dose activity, negative = inhibition, usual class: inhibitors | actives 4.3% (n = 120,000) | AID 1347417, 2020; active means well fitted inhibition curve with a large enough effect;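 further: plate controls were DMSO vehicle for no effect and reference drug for full effect; nearly all actives have a fitted effect of over 65% in size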
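Infected erythrocytes (Dd2, 0.3% parasitemia, 2.5% hematocrit final) are added to compound in RPMI-1640/Albumax II medium, grown 72 h at 37C in low oxygen, then lysed with saponin/Triton-X containing SYBR Green and read by fluorescence.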
Starred values were filed as active, the others as inactive; [ ] = another dose, or the depositor's remark. The entries come from a sample that favours hits as a whole. Potency means the concentration at half of the fitted maximal effect.

For CN(C)c1cccc(C(=O)N2CCC(c3c[nH]c4ccccc34)(c3c[nH]c4ccccc34)CC2)c1 the results were Pf Dd2 inh 4µM*.
For Cc1ccc(CN2CCCCC23Cc2ccccc2CNC3=O)cc1C (centres undefined) the results were Pf Dd2 inh 7.9µM*.
Screening Cc1cccc(Nc2nc(N)nc(CN3CC[C@@](O)(C4CCC4)[C@H](C)C3)n2)c1 returned Pf Dd2 inh 8.9µM*.
`COc1ccc(OCC(=O)NC2CCN(c3cc(-c4ccccc4)[nH]n3)CC2)cc1` gave Pf Dd2 inh inactive.
For COc1ccc(CC(=O)NCc2cn[nH]c2-c2ccc(C)cc2)cc1 the results were Pf Dd2 inh -11%.
Cc1ccccc1CNC[C@H]1O[C@@H]2C[C@@H](CC(=O)N3CCC(F)(F)C3)O[C@@H]2[C@@H]1O was read as Pf Dd2 inh 9%[44.1 µM].
Screening COc1ccc(NC(=O)c2c(NCc3cccs3)sc3c2CCCC3)cc1 returned Pf Dd2 inh 7.9µM*.
Screening COc1ccc2nc(CNC(=O)C3CCN(C(=O)C4CCC4)CC3)[nH]c2c1 returned Pf Dd2 inh -2%.
Screening CC(C)(C)OC(=O)N1CCC(c2c(C(=O)N3CCN(c4ncccn4)CC3)cnn2-c2cccc(F)c2)CC1 returned Pf Dd2 inh 8%.
`CCOc1ccc(CNC(=O)CCc2cn(CC)c3ccccc23)cc1` gave Pf Dd2 inh -12%.
Screening C#CCNC(=O)[C@H]1O[C@H](CCN2CCN(Cc3ccccc3)CC2)CC[C@@H]1O returned Pf Dd2 inh inactive.
`OCCCn1cnc(-c2ccccc2)c1-c1ccc(-c2ccn[nH]2)o1` gave Pf Dd2 inh -11%.
For CCOC(=O)C1=C(C)N=C2SC=C(CC(=O)NC3CC3)N2C1c1cccc(OC)c1OC (centres undefined) the results were Pf Dd2 inh -2%.
Screening COc1ccc(CC(=O)N2CC[C@@H](CC(=O)O)[C@@H](CC3=NCCc4cc(OC)c(OC)cc43)C2)cc1 returned Pf Dd2 inh -2%.
O=C(Nc1ccccc1)N[C@H]1CO[C@H]2[C@@H]1OC[C@H]2OC(=O)Nc1ccc(Oc2ccccc2)cc1 was read as Pf Dd2 inh -9%.
Screening Cc1nc(CC(=O)N2CCC(Cc3nnc(CO)n3C)CC2)cs1 returned Pf Dd2 inh 3%.
Cc1ccc(-c2c3c(=O)n(C)c(=O)n(C)c3c3c(-c4cccc(C)c4)nc4ccccc4n23)cc1 was read as Pf Dd2 inh inactive.
O=C(Cc1ccc(F)cc1)Nc1ccc2ncnc(N3CCCC3)c2c1 was read as Pf Dd2 inh -20%.
O=C(NC1CCN(c2cc(-c3ccc(F)cc3)[nH]n2)C1)c1ccc2[nH]ccc2c1 (centres undefined) was read as Pf Dd2 inh 5µM*.
Screening CCOC(=O)C1CCCN(C(=O)Cn2ncc3c4ccccc4n(Cc4ccccc4)c3c2=O)C1 (centres undefined) returned Pf Dd2 inh 0%.
COc1ccc(Cn2cc(C(=O)c3ccc(OC)cc3)c(=O)c3cc4c(cc32)OCCO4)cc1 was read as Pf Dd2 inh 8.9µM*.
For COc1ccc(-c2ccnc(N[C@H]3CO[C@H]4[C@@H]3OC[C@@H]4NC(=O)Nc3cccc(C#N)c3)n2)cc1 the results were Pf Dd2 inh -29%.
Screening O=C(Cn1cccc1-c1nc(-c2ccc(F)cc2)no1)Nc1ccc(F)c(F)c1 returned Pf Dd2 inh inactive.
COCc1cn(C[C@H]2C[C@@H](NC(=O)C3CCOCC3)[C@H](O)[C@@H]2O)nn1 was read as Pf Dd2 inh 25%[44.1 µM].
`CN1C(=O)[C@H]2CN(Cc3ccco3)C[C@H]2C1=O` gave Pf Dd2 inh 42%.
For COc1ccc(C(=O)N2CCOC[C@H](Oc3ccc(C(F)(F)F)cc3)C2)cc1 the results were Pf Dd2 inh -23%[44.1 µM].
For CC(C)C[C@@H]1N[C@H](C(=O)NC2CCC2)Cc2c[nH]c3cccc1c23 the results were Pf Dd2 inh -16%[44.1 µM].
`Cc1ccc2nc(N(Cc3cccnc3)C(=O)c3ccco3)sc2c1` gave Pf Dd2 inh 10µM*.
Screening NCc1cccc(-c2ccc(O)cc2)c1 returned Pf Dd2 inh -20%[44.1 µM].
Screening COc1cccc([C@@H]2Nc3ccc(C(=O)O)cc3[C@@H]3C=CC[C@@H]32)c1OC returned Pf Dd2 inh 2%.
Cc1cccc(CN2C(=O)c3ccccc3S(=O)(=O)c3ccc(C(=O)NCCC4=CCCCC4)cc32)c1 was read as Pf Dd2 inh -13%.
Screening COc1ccc(C2C=C(c3ccc(Br)cc3)Nc3nnnn32)c(OC)c1 (centres undefined) returned Pf Dd2 inh -30%.
Cc1cc2nn(-c3ccc(F)cc3)nc2cc1NC(=O)c1cc(Cl)ccc1Cl was read as Pf Dd2 inh 28%.
`Cc1ccc(-n2c(-c3ccco3)nc3c(cnn3-c3ccccc3C)c2=O)cc1` gave Pf Dd2 inh inactive.
Screening COc1ccc(C2(C(=O)NCC(=O)N3CCCCCNC(=O)CC3c3ccccc3)CC2)cc1 (centres undefined) returned Pf Dd2 inh -2%.
For O=C(CN1CCCc2nc(C3CC3)ncc2C1=O)NCc1cccs1 the results were Pf Dd2 inh -19%.
`COc1ccc(Cn2ccc3nc(C)c(C(=O)N4CCN(c5ccc(F)cc5)CC4)cc3c2=O)cc1` gave Pf Dd2 inh -4%.
